Data published in PubChem BioAssay AID2576 (National Center for Advancing Translational Sciences (NCATS), 2010).
Several values for one entry are separate records, joined by “and”; a condition that tells them apart may be missing. Identical values can stand only once. Inconclusive results are not listed. Activity calls are given as the source filed them. Calls come from the whole dose curve; as a rule, active = well fitted activation curve with a large enough effect; inconclusive = small, poorly fitted or top-dose-only effect, or effect the other way; inactive = flat fitted curve, though single readings scatter.

Target: Pyruvate kinase PKM (Homo sapiens) (UniProt P14618)
Sequence (P14618 whole entry, looked up, canonical isoform): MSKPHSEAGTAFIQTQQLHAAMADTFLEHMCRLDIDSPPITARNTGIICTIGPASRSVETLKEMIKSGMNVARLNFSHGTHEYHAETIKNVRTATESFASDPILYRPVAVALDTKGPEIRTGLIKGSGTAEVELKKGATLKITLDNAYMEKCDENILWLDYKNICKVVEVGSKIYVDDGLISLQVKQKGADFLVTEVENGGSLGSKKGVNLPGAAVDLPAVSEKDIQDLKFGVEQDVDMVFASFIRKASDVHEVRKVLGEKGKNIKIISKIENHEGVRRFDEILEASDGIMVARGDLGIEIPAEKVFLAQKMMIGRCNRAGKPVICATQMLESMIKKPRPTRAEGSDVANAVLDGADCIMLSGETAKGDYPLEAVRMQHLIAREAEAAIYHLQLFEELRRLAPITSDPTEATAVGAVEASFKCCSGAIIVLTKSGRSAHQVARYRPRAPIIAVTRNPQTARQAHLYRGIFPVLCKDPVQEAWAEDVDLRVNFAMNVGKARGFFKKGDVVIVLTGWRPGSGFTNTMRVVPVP
Assay: Secondary LDH Assay for Activators of Human Pyruvate Kinase M2 isoform: for Probe SAR
Conditions: purified hPK-M2, LDH-coupled NADH fluorescence kinetic; series mostly up to 58.4 µM; activation: at the top concentration
Description: NIH Chemical Genomics Center [NCGC] Matthew G. Vander Heiden, M.D., Ph.D. [Harvard Medical School, 77 Avenue Louis Pasteur, Boston, MA 02115] NCGC Assay Overview: Human pyruvate kinase muscle 2 (hPK-M2)enzyme was supplied as a highly purified (>95% pure) preparation from Harvard Medical School and a secondary assay was used to evaluate compounds. This assay couples the formation of pyruvate from hPK-M2 using lactate dehydrogenase (LDH) and NADH. The depletion of NADH is followed in a fluorescent-based kinetic assay that follows the formation of pyruvate to lactate, as catalyzed LDH (described by Hannaert et al., 2002)1 Pyruvate kinase substrates, PEP and ADP, were present in the assay at 0.1 mM and 4 mM respectively. In this kinetic assay initial rates were determined by following the fluorescence of NADH depletion.
NCGC Assay Protocol Summary: Three uL of substrate mix (final concentration, 50 mM Tris-Cl pH 8.0, 200 mM KCl, 15 mM MgCl2, 0.1 mM PEP, 4.0 mM ADP, and 0.2 mM NADH) was dispensed into black-solid 1536 well plates. 23 nL of compounds were delivered by a pin tool and 1 uL of enzyme mix (final concentrations, 10 nM hPK-M2 and 1 uM of LDH) was added. Plates were immediately placed in ViewLux (Perkin Elmer) and NADH fluorescence was determined at 30 second exposure intervals for between 3 and 6 minutes. Data were normalized to the uninhibited and EC100 activation using known activators such as fructose-bis-phosphate.

Row | SMILES | Potency | activation
1 | Cc1cc2c(s1)c1cnn(Cc3c(Cl)ccc(C)c3F)c(=O)c1n2C | 0.562 µM (active) | 
2 | Cc1ccc(N2C(=O)c3ccccc3C2=O)c(C)c1 |  | 1.44% (inactive)
3 | CCCCN1C(=O)c2ccccc2C1=O |  | 2.71% (inactive)
4 | Cc1ccc(NS(=O)(=O)c2cc3c(cc2F)NC(=O)CC3)cc1C | 2.59 µM (active) | 
5 | O=C1CCc2cc(S(=O)(=O)Nc3cccnc3)ccc2N1 |  | -4.47% (inactive)
6 | Cc1ccccc1OC1=NS(=O)(=O)c2ccccc21 |  | 1.19% (inactive)
7 | O=C1CCc2cc(S(=O)(=O)Nc3ccc(-c4ccccc4)cc3)ccc2N1 |  | 6.56% (inactive)
8 | COc1ccc(NS(=O)(=O)c2ccc3c(c2)CCC(=O)N3)cc1 |  | 24.1% (inactive)
9 | O=S1(=O)N=C(Oc2ccccc2)c2ccccc21 |  | 2.56% [at 82.8 µM] (inactive)
10 | Cc1ccc(-c2nc3ccc(Cl)cn3c2Nc2ccccc2)o1 |  | -2.32% (inactive)
11 | O=S1(=O)N=C(Oc2ccccc2Cl)c2ccccc21 |  | 4.09% (inactive)
12 | CC(=O)Nc1cccc(S(=O)(=O)Nc2ccc(C)c(C)c2)c1 |  | 11.3% (inactive)
13 | COc1ccc(N2C(=O)c3ccccc3C2=O)cc1 |  | 1.75% (inactive)
14 | O=C1c2ccccc2C(=O)N1Cc1ccncc1 |  | 1.93% (inactive)
15 | Cc1ccc2nc(-c3ccc(C)o3)c(Nc3ccc4c(c3)OCO4)n2c1 | 29.1 µM (active) | 
16 | O=C1c2ccccc2C(=O)N1c1cccc(Cl)c1 |  | -2.64% (inactive)
17 | O=C1c2ccccc2C(=O)N1c1cc(=O)c2ccccc2[nH]1 |  | 8.9% (inactive)
18 | Cc1cccc(OC2=NS(=O)(=O)c3ccccc32)c1 |  | 2.22% (inactive)
19 | COc1ccc(S(=O)(=O)Nc2ccc(C)c(C)c2)cc1 |  | 13.8% (inactive)
20 | Cc1ccc(NS(=O)(=O)c2cc3c(cc2-c2cn[nH]c2)NC(=O)CO3)cc1C |  | 2.03% (inactive)

Row | SMILES | Potency | activation
21 | O=C1c2ccccc2C(=O)N1c1ccccn1 |  | -0.663% (inactive)
22 | Cc1ccc(-c2nc3cnccn3c2Nc2ccc(C(C)C)cc2)o1 |  | 8.88% (inactive)
23 | Cc1ccc(NS(=O)(=O)c2cc3c(cc2-c2ccccc2)NC(=O)CO3)cc1C |  | 5.95% (inactive)
24 | COc1cccc(OC2=NS(=O)(=O)c3ccccc32)c1 |  | 4.89% (inactive)
25 | O=C1c2ccccc2C(=O)N1c1cccc(=O)[nH]1 |  | 3.56% (inactive)
26 | O=C1c2ccccc2C(=O)N1c1ccccc1O |  | -4.29% (inactive)
27 | O=C1CCc2cc(S(=O)(=O)Nc3ccccc3-c3ccccc3)ccc2N1 |  | 5.58% (inactive)
28 | COc1ccccc1N1C(=O)c2ccccc2C1=O |  | 7.13% (inactive)
29 | O=C1CCc2cc(S(=O)(=O)Nc3ccncc3)ccc2N1 |  | 14.4% (inactive)
30 | O=C1c2ccccc2C(=O)N1c1noc2ccccc12 |  | -11.1% (inactive)
31 | Cc1ccc(NS(=O)(=O)c2ccc3c(c2)CCC(=O)N3)cc1C | 0.146 µM (active) | 
32 | CC(=O)Nc1ccc(S(=O)(=O)Nc2ccc(C)c(C)c2)cc1 |  | 5.65% (inactive)
33 | COc1cccc(Cn2ncc3c4sc(S(C)=O)cc4n(C)c3c2=O)c1 (stereo not given) | 410 nM (active) and 206 nM (active) | 
34 | Cc1ccc(NS(=O)(=O)c2ccc3c(c2)N(C)C(=O)CO3)cc1C | 1.46 µM (active) | 
35 | O=C1c2ccccc2C(=O)N1c1ccc(O)cc1 |  | 4.24% (inactive)
36 | Cc1ccc(NS(=O)(=O)c2ccc3c(c2)CCN(C(=O)C(F)(F)F)C3)cc1C |  | 16.1% (inactive)
37 | Cc1ccc2nc(-c3ccc(C)o3)c(NC3CCCC3)n2c1 |  | -15.3% (inactive)
38 | Cc1ccc(NS(=O)(=O)c2cc3c(cc2/C=C/c2ccccc2)NC(=O)CO3)cc1C |  | -4.81% (inactive)
39 | O=C1c2ccccc2C(=O)N1C1CCCCC1 |  | 3.59% (inactive)
40 | O=C1c2ccccc2C(=O)N1c1nccs1 |  | 9.77% (inactive)
